Tests used:
Assay in all cases: PBM binding z-score (relative to random genomic background probes); higher = stronger binding; sequences stand for … in GC…GCGATTGACAGCGTAGAATGAAGG
[1] = test system: FXR:RXRa (NR concentration 270 nM, RXRa partner concentration 90 nM)
Outline: (§1)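 Binding z-scores take random background probes as their reference. They come from custom Agilent 4×180K protein-binding microarrays incubated 1 h with ligand-free nuclear receptor dimers, with antibodies against each partner (one per run) detecting binding. Scanned fluorescence was regression-normalized.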

[2] = test system: LXRa:RXRa (NR concentration 270 nM, RXRa partner concentration 90 nM)
Outline: as §1

[3] = test system: LXRa homodimer (NR concentration 270 nM)
Outline: as §1

[4] = test system: LXRb:RXRa (NR concentration 270 nM, RXRa partner concentration 90 nM)
Outline: as §1

[5] = test system: LXRb homodimer (NR concentration 270 nM)
Outline: as §1

[6] = test system: PPARa:RXRa (NR concentration 270 nM, RXRa partner concentration 90 nM)
Outline: as §1

[7] = test system: PPARg:RXRa (NR concentration 180 nM, RXRa partner concentration 90 nM)
Outline: as §1

[8] = test system: PPARg:RXRa 270nM:90nM, anti-RXR (NR concentration 270 nM, RXRa partner concentration 90 nM)
Outline: as §1

[9] = test system: PPARg:RXRa 30nM:10nM, anti-RXR (NR concentration 30 nM, RXRa partner concentration 10 nM)
Outline: as §1

[10] = test system: PPARg:RXRa 90nM:30nM, anti-RXR (NR concentration 90 nM, RXRa partner concentration 30 nM)
Outline: as §1

[11] = test system: PPARg:RXRa DBDmut IVT, anti-RXR (DBD mutation: RXRa K156A/R161A, NR concentration 270 nM, RXRa partner concentration 90 nM)
Outline: as §1

[12] = test system: PPARg:RXRa IVT, anti-PPARg (NR concentration 270 nM, RXRa partner concentration 90 nM)
Outline: as §1

[13] = test system: PPARg DBDmut:RXRa IVT, anti-PPARg (DBD mutation: PPARg1 K132A/R137A, NR concentration 270 nM, RXRa partner concentration 90 nM)
Outline: as §1

[14] = test system: PPARg DBDmut IVT, anti-PPARg (DBD mutation: PPARg1 K132A/R137A, NR concentration 270 nM)
Outline: as §1

[15] = test system: PPARg homodimer (NR concentration 180 nM)
Outline: as §1

[16] = test system: PXR:RXRa (NR concentration 270 nM, RXRa partner concentration 90 nM)
Outline: as §1

[17] = test system: PXR homodimer (NR concentration 270 nM)
Outline: as §1

[18] = test system: RARa:RXR (NR concentration 270 nM, RXRa partner concentration 90 nM)
Outline: as §1

[19] = test system: RARa homodimer (NR concentration 270 nM)
Outline: as §1

[20] = test system: RARb:RXRa (NR concentration 270 nM, RXRa partner concentration 90 nM)
Outline: as §1

| Sequence | PBM binding z-score [1] | PBM binding z-score [2] | PBM binding z-score [3] | PBM binding z-score [4] | PBM binding z-score [5] | PBM binding z-score [6] | PBM binding z-score [7] | PBM binding z-score [8] | PBM binding z-score [9] | PBM binding z-score [10] | PBM binding z-score [11] | PBM binding z-score [12] | PBM binding z-score [13] | PBM binding z-score [14] | PBM binding z-score [15] | PBM binding z-score [16] | PBM binding z-score [17] | PBM binding z-score [18] | PBM binding z-score [19] | PBM binding z-score [20] |
| --- | --- | --- | --- | --- | --- | --- | --- | --- | --- | --- | --- | --- | --- | --- | --- | --- | --- | --- | --- | --- |
| GCTGCTAGGTCAACTGATTGTCAGCTAAAGCTCG | 4.09 | 2.79 | -0.17 | 2.06 | 0.0753 | 3.54 | 2.73 | 3.13 | 0.683 | 2.12 | 4.92 | 4.51 | -0.116 | -0.522 | 0.898 | 1.19 | -0.593 | 2.27 | -0.584 | 4.25 |
| CTCGAAATGTCGGTTGAGGTGAGTATACGGATAA | 0.47 | -0.279 | -0.308 | -0.214 | 0.0912 | 0.0141 | 0.0414 | 0.218 | 0.0305 | -0.0265 | -0.0159 | 0.503 | 0.298 | 0.408 | 0.0152 | 0.0277 | -0.637 | 0.341 | -0.1 | 0.334 |
| TCAGACAGGTGAAGGTAACTCCGGTACGCAGTCG | 0.787 | 2.08 | -0.352 | 0.966 | -0.314 | 1.21 | 0.509 | 2.09 | 3.78 | 2.96 | 2.59 | 1.09 | -0.276 | -0.342 | 0.498 | 0.475 | -0.04 | 0.651 | 0.0905 | 1.1 |
| ACTACTAGTTGAGACGAGGGCAACCGATAGGTTG | 0.166 | -0.245 | -0.365 | -0.0617 | -0.193 | 0.173 | 0.721 | 0.0309 | -0.149 | -0.0878 | 0.0475 | 0.419 | 0.298 | 0.0425 | 0.265 | 1.22 | 0.4 | 0.775 | 0.103 | 0.93 |
| CCTCGGAGGACAGAAGGTAAGAGCTGTCCGCTTT | -0.304 | -0.532 | -0.965 | -1.02 | -1.17 | -0.652 | -0.402 | -0.815 | -1.03 | -0.914 | -0.432 | -0.658 | -1.58 | -1.77 | -0.354 | -0.918 | -0.487 | -0.713 | -0.583 | 0.19 |
| GCGACTGGGGCAAAGCACGTTACCATAAGGTTGG | -0.454 | -0.482 | -0.763 | -0.305 | -0.971 | 0.875 | 1.7 | 2.21 | 0.24 | 1.62 | 4.44 | 3.18 | 0.131 | -0.127 | 0.0548 | -0.54 | -0.386 | -0.0632 | -0.156 | 0.573 |
| TCATATAGGTAAACAGGTGAAAGTGCGTAAGTTA | 1.13 | 1.29 | 0.37 | 1.13 | 0.114 | 3.19 | 4.88 | 5.09 | 4.64 | 5.1 | 4.84 | 4.9 | 1.29 | 1.03 | 1.33 | 1.04 | 0.631 | 1.27 | 1.75 | 0.94 |

Reference: the supplement of paper PMC6555819
